From PubChem BioAssay
Tgondii IFNg: T. gondii growth inhibition under IFN-gamma; Toxoplasma gondii growth in IFN-gamma-treated host cells; active compounds read low; activity change, negative = inhibition, % (no concentration beside the values); actives 3.8% (n = 69,000); AID 1259416; in the data active means activity change below about -70%, passing the limit was not always enough;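 further: host cells are HeLa cells infected with Toxoplasma gondii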
* = called active by the depositor; ! = repeats disagree. This is one part of a sample in which hits are shown more often than they occur.

SMILES	Tgondii IFNg
Cc1noc(C)c1C(=O)NC1CCSC1 (stereo not drawn)	6.8
Cc1ccc(S(=O)(=O)NCCC(c2ccccc2)c2ccco2)cc1 (stereo not drawn)	1.2
FC(F)(F)c1ccc(Oc2ncnc3c(-c4ccccc4)c(C(F)(F)F)sc23)cc1	-70.7*
Cc1nc(-c2cccc(F)c2)sc1CCNC(=O)c1ccc(C(C)(C)C)cc1	-43.5
c1ccc(COc2ccccc2CN2CCC3(CCNCC3)C2)cc1	-35.0
Cc1ccc(CNC(=O)c2nnn(Cc3nc(-c4ccc(C)cc4)oc3C)c2C)cc1	-94.1*
CCOC(=O)Nc1nc2ccccc2[nH]1	21.7
CCc1nnc(NC(=O)C2CC(=O)N(CCc3c[nH]c4ccc(Cl)cc34)C2)s1 (stereo not drawn)	75.6
C=CCOCc1cncc2c1CCN(Cc1ccc3c(c1)OCO3)C2	0.7
CN(C)S(=O)(=O)N1C2CCC(C2)[C@@H]1COc1cccc(C(F)(F)F)c1 (stereo partly drawn)	-24.2
COC(=O)[C@@H]1C[C@@H](NC(=O)c2c(C)cc(C)[nH]c2=O)CN1C	0.5
CCc1ccc(S(=O)(=O)N2CCc3nc(CNC(=O)C4CCC4)n(C)c3C2)cc1	-46.5
CCC(c1ccccn1)N(C)Cc1ncccc1C(=O)O (stereo not drawn)	0.9
CCCCCCCCCCCCCCCCCCc1ccc(C(=O)/C=C/C(=O)O)cc1	7.0
CN(C)CC(=O)N1CCCn2cnc(CNc3ncccn3)c2C1	13.5
O=C(O)c1c[nH]c2ccc(Cl)cc2c1=O	30.7
O=C(Nc1nccs1)c1c(O)c2ccccc2[nH]c1=O	25.6
CCn1c(CC2CCN(Cc3cc(C#CCO)cs3)CC2)n[nH]c1=O	-8.8
O=C(c1ccc(Cn2cnnn2)cc1)N1CCN(CC2CCCO2)CC1 (stereo not drawn)	40.2
Cc1cc(N2CCCN(Cc3cc(-c4ccccc4)no3)CC2)ccn1	-20.2
Cc1ncc(Sc2ccc(Cl)cc2)c(-c2ccc(Cl)cc2)n1	21.8
S=C(NCc1ccccc1)Nc1ccc(Br)cc1	66.4
CC(=O)NC(c1ccccn1)C1CCC(CNC(=O)Cc2ccc(F)cc2)CC1 (stereo not drawn)	12.3
COc1ccc(-c2nc3c(s2)CN(C(=O)Nc2ccc(C)cc2)CC3)cc1OC	-41.6
CO[C@@H]1CN(C)C(=O)c2cc(NC(=O)c3ccc(Oc4ccccc4)cc3)ccc2OC[C@H](C)NC[C@H]1C	-121.8*
SMILES	Tgondii IFNg
COc1ccc(-c2nc(CNS(=O)(=O)c3ccc(C)cc3C)c(C)o2)cc1	8.9
CCN1C(=O)CCc2cc(NS(=O)(=O)c3cc(F)ccc3F)ccc21	53.3
COCC#Cc1ccc2c(c1)O[C@@H](CN(C)C(=O)C1CCOCC1)[C@@H](C)CN([C@H](C)CO)S2(=O)=O	72.0
O=C(Nc1ccn(Cc2ccc(Cl)cc2Cl)n1)c1ccc(F)cc1	-96.6*
Cc1ccc(S(=O)(=O)Nc2ccc3c(c2)C(=O)N([C@H](C)CO)C[C@H](C)[C@@H](CN(C)S(=O)(=O)c2cccs2)OCCCC[C@@H](C)O3)cc1	-46.6
CC(=O)Nc1ccc(NC(=O)CN2C(=O)CCc3cc(S(=O)(=O)N4CCCCC4C)ccc32)cc1 (stereo not drawn)	-6.2
COc1ccc(NC(=O)CSCC(=O)O)cn1	-7.2
Nc1nc(-c2ccccc2)c(Br)c(=O)[nH]1	2.2
CC1CCN(c2ncnc3c2cnn3CC(=O)Nc2ccc(OC(F)(F)F)cc2)CC1	-33.1
CC(C)[C@H]1c2ccc(F)cc2CC[C@@]1(CCN(C)CCCc1nc2ccccc2[nH]1)OC(=O)C1CC1	-86.1*
Cc1ccc(-c2nc(NC(=O)c3cc(C(C)(C)C)nn3C)sc2C)cc1Cl	-78.2*
Cc1cccc(N2C(=O)CC(Sc3nnc(C)s3)C2=O)c1 (stereo not drawn)	-4.8
Cc1cccc(Nc2nc(C(=O)NCc3ccc(C)o3)nc3ccccc23)c1	-51.0
COc1ccccc1-c1noc(-c2nnn(Cc3nc(-c4cccc(Cl)c4)oc3C)c2C)n1	8.4
COc1ccc(NC(=O)CS(=O)CC(=O)Nc2ccc(N3CCOCC3)cc2)cc1 (stereo not drawn)	-1.5
COc1ccc(CNc2nc(C)nc(C)c2Oc2ccc(Cl)cc2Cl)cc1	-8.1
O=C(NC1(c2ccc(F)cc2)CCCC1)c1ccc2ncccc2c1	61.0
COc1ccccc1C(=O)NCCc1csc(-c2cccc(F)c2)n1	-77.9*
Cc1nc(-c2cccc(-c3noc(C(=O)N4CCC5(CC4)OCCO5)n3)c2)cs1	-2.0
CCN1C(=O)CCc2cc(NS(=O)(=O)c3cccc(Br)c3)ccc21	46.5
O=c1c2ccccc2oc2ccc(Cl)cc12	150.2
O=C(NCCc1csc(-c2ccc(F)cc2)n1)c1ccccc1	-80.5*
CCn1ccnc1CN1CCCC(c2cncc(-c3cccc(Cl)c3)n2)C1 (stereo not drawn)	-109.7*
OC(CN1CCNCC1)Cn1c2ccc(Br)cc2c2cc(Br)ccc21 (stereo not drawn)	-73.5*
Cc1nnc(SCC(=O)N2CCc3[nH]c4ccc(F)cc4c3C2)o1	-6.9
SMILES	Tgondii IFNg
CO[C@H]1CN(C)C(=O)c2cc(NC(=O)c3cnccn3)ccc2OC[C@@H](C)NC[C@@H]1C	-0.4
CSc1nnc(-c2ccccc2)n1C	31.3
COc1cccc(S(=O)(=O)N(C)C[C@H]2OCc3ccccc3-c3c(n(C)c4ccccc34)C(=O)N([C@@H](C)CO)C[C@H]2C)c1	-72.3*
C[C@@H]1CCCCO[C@@H](CN(C)C(=O)c2ccncc2)[C@H](C)CN([C@H](C)CO)C(=O)c2cc(NS(=O)(=O)c3cccs3)ccc2O1	-19.7
O=C(NC1CC2(CCN(CCO)CC2)Oc2ccccc21)c1ccc[nH]1 (stereo not drawn)	8.4
O=S(=O)(c1ccccc1)N1CCN(Cc2cnc(-c3ccccn3)nc2)CC1	8.6
CC1(C)CC[C@]2(C(=O)O)CC[C@]3(C)C(=CCC4[C@@]5(C)CC[C@@H](O)C(C)(C)C5CC[C@]43C)C2C1 (stereo partly drawn)	-57.7
CCOC(=O)C1=C(C)NC(C)=C(C(=O)OC)C1c1cccc([N+](=O)[O-])c1 (stereo not drawn)	-1.7
O=C(c1cccs1)N1C[C@H]2OC(=O)N(CCc3ccc(F)cc3)[C@H]2C1	3.9
O=C(NCc1cccnc1N1CCc2ccccc2C1)c1n[nH]c2c1CCC2	-10.3
CCc1cc(C(=O)Nc2nc3c(s2)CCCCCC3)n(C)n1	-20.3
CN1C[C@]23CN(C(=O)c4ccn[nH]4)C[C@@H](C[C@H]2S1(=O)=O)O3	2.2
N#Cc1cnc(Sc2nnc(-c3ccc(Cl)cc3)n2Cc2ccccc2)nc1N	-42.0
CCOC(=O)c1cnn(C)c1NS(=O)(=O)c1ccc(Cl)cc1	-61.9
CN(C)Cc1cnc2n1CCN(C(=O)Cc1ccsc1)CC2	-2.9
Cc1ccc2nc(-c3ccccn3)cc(C(=O)Nc3n[nH]c4nc(C)ccc34)c2c1	-98.6*
CCc1ncc2c(n1)CN(C(=O)CCn1cnc3ccccc3c1=O)C2	-5.5
CCc1ccc(S(=O)(=O)Nc2ccc3c(c2)CCC(=O)N3CC(C)C)cc1	-90.4*
Cc1nn(CC(=O)N2CCCC2)c(=O)c2nc(-c3ccccc3)sc12	35.3
CNc1ncc(C(=O)NCC(c2ccc(Cl)cc2)N2CCOCC2)cn1 (stereo not drawn)	-0.9
